# From PubChem
# An excerpt weighted towards active compounds, which were near 1.6% of everything screened.
# gsp agonist – qHTS for Agonist of gsp, the Etiologic Mutation Responsible for Fibrous Dysplasia/McCune-Albright Syndrome: qHTS; gsp mutant cells, cAMP HTRF, 30 min; Potency, µM (series often up to 76.9 µM), for inactives: at the highest dose activation (cAMP increase), most hits filed as activators; hit rate 0.13% among 340,000; active means well fitted activation curve with a large enough effect; inconclusive means small, poorly fitted or top-dose-only effect, or another doubt; inactive means no such curve, though single readings can be large or run the other way; cell line not stated here;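 further: phosphodiesterase inhibitor Ro 20-1724 added with compounds to block cAMP breakdown; nearly all actives have a fitted effect of over 60% in size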
#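 Cells in DMEM/10% FBS with G418 were pretreated with compounds in DMSO plus […] (300 uM stock) for 30 min at 37C. cAMP was measured by HTRF (cAMP-d2 plus anti-cAMP antibody-K) after 30 min at room temperature.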
# gsp antagonist – qHTS for Antagonists of gsp, the Etiologic Mutation Responsible for Fibrous Dysplasia/McCune-Albright Syndrome: qHTS | Potency, µM (highest dose often 76.9 µM), without a hit: at the top dose activity change, negative = inhibition, most hits filed as inhibitors | hit rate 0.4% among 340,000 | gsp-mutant cells, cAMP HTRF, 30 min; calls by dose curve; cell line not stated here;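 further: intracellular cAMP measured with PDE inhibitor Ro 20-1724 present during compound exposure; on the % scale 0 is the no-effect control and ±100 the full control effect; nearly all actives have a fitted effect of over 65% in size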
#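 HTRF cAMP measurement after 30 min RT detection following 30 min, 37C compound treatment alongside […] (added as 300 uM solution) in G418-selected cells seeded at 2000/well and grown 16–24 h.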
# FUS yeast rescue – qHTS for Suppressors of FUS Proteinopathy: Primary screen using FUS-linked yeast assay; S. cerevisiae FUS-expressing, growth rescue, OD600, 24 h; Potency, µM (titrated, usually from 76.6 µM), most hits filed as activators; hit rate 0.24% among 390,000;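 further: plate controls were DMSO vehicle for no effect and reference control for full effect; nearly all actives have a fitted effect of over 55% in size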
#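 Read-out: OD at 600 nm after 24hr at 30C, reporting rescue of FUS-induced yeast toxicity. Cells at OD 0.005 in galactose (2%) minimal medium; compounds tested in a dilution series; CP55940 titration from 92uM final as control.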
# Mito fusion act – qHTS Assay for Small Molecule Inhibitors of Mitochondrial Division or Activators of Mitochondrial Fusion; S. cerevisiae fusion-defective mutant growth rescue, CellTiterGlo 48 h; Potency, µM (top dose mostly 46.1 µM), for inactives: at the highest dose growth rescue (activation), most hits filed as activators; hit rate 0.23% among 320,000; further: % of control where 0% means no effect; nearly all actives have a fitted effect of over 45% in size
#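 S. cerevisiae fusion-defective temperature-sensitive mutants (e.g. fzo1-1, mgm1-5) grown 48 h at 37C in YPEG (ethanol/glycerol non-fermentable) medium with 23 nl compound per well; growth rescue read as CellTiterGlo luminescence.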
# ALOX12 inh – Primary qHTS assay for inhibitors of human arachidonate 12S-lipoxygenase (ALOX12): Round 2. Polyunsaturated fatty acid lipoxygenase ALOX12 (Homo sapiens), P18054. purified 12hLO, xylenol orange hydroperoxide absorbance. Potency, µM (series often up to 108 µM), for the others: top-dose activity change, negative = inhibition, most hits filed as inhibitors. hit rate 1.1% among 580,000. AID 1671190, 2021; further: on the % scale 0 is the no-effect control and ±100 the full control effect
# Target sequence (P18054 whole entry, looked up): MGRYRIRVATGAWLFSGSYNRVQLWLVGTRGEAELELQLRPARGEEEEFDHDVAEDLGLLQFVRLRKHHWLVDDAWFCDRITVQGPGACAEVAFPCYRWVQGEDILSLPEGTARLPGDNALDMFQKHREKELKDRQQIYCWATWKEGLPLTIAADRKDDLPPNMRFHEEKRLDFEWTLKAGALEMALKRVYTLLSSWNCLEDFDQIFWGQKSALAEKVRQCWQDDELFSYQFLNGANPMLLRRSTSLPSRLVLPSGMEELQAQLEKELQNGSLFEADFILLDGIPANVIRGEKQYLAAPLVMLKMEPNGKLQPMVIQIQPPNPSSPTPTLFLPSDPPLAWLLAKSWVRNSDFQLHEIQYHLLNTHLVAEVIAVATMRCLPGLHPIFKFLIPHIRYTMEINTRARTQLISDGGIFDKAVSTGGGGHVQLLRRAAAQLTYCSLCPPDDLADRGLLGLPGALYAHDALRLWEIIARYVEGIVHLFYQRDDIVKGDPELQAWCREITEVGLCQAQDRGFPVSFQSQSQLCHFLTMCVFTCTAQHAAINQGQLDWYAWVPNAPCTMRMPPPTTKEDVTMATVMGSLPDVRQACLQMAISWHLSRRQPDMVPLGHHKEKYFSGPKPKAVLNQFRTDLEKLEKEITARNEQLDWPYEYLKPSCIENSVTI
#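 Hydroperoxide product was detected by ferrous iron/xylenol orange as the 573 to 405 nm absorbance ratio. Arachidonic acid at 40 uM (final) was turned over for 30 min at room temperature by 150 nM human 12hLO, pH 7.0 Hepes buffer, after 15 min compound preincubation.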
# Numbers without * were called inactive; i = inactive; ? = inconclusive; · = not tested or not shown; [ ] = dose if it differs, or a comment. Unless noted, the call rests on the fitted dose curve; in most records, active means well fitted curve in the direction sought with a large enough effect; inconclusive means small, poorly fitted or top-dose-only effect, or another doubt; inactive means no such curve, though single readings can be large; an effect the other way counts as inactive or inconclusive. Potency means the concentration at half of the fitted maximal effect.
SMILES,gsp agonist,gsp antagonist,FUS yeast rescue,Mito fusion act,ALOX12 inh
O=C1CSc2ccc(C(=O)Nc3cccc4cccnc34)cc2N1,·,·,·,·,32%
CCNc1ccc(Br)cc(C(=O)/C=C/c2ccccc2Cl)c1=O,-17%,-21%,?,·,8.9µM*
COc1ccc2nnc(-c3ccccc3)n2n1,16µM*,16%,i,2%,0%
O=C(/C=C/c1ccc(Cl)cc1)c1cc(Cl)cc(Cl)c1O,·,·,·,·,3.5µM*
CN(CC(=O)NC(C1CC1)C1CC1)c1ccccc1,·,·,·,·,-16%
O=C1c2ccccc2NC(c2ccc(-c3ccc(F)cc3)o2)N1O (stereo not given),·,·,i,7%,40µM*
O=CN1CCCCC1,·,·,·,·,6%[176 µM]
O=C(NC[C@H]1O[C@H](Cc2cc(-c3ccc(F)cc3)on2)CC[C@@H]1O)c1ccccc1F,·,·,·,·,9%[176 µM]
O=C1OC(/C=C/c2ccc(Cl)cc2Cl)=NC/1=C\c1cccs1,21%,10%,i,7%,35µM*
CC(=O)c1cccc(NC(=O)c2ccc(-c3ccccc3[N+](=O)[O-])o2)c1,19%[15.4 µM],45µM*,i,?,-20%
C=CCNC(=O)NC(=O)CN(Cc1ccccc1)CC(C)C(=O)OC (stereo not given),·,·,·,·,-23%
N#CC1(NC(=O)CNc2cccc(-c3nnnn3C3CC3)c2)CCCC1,·,·,·,·,-4%
COc1ccc2[nH]c(=O)c(-c3nnn(-c4ccccc4)n3)cc2c1,0%,-9%,i,0%,-2%
CN(Cc1cccc(F)c1)C(=O)COc1ccc2ccc(=O)oc2c1,·,·,·,·,-37%
CC(=O)Nc1ccc(Nc2cc(C)nc3c(-c4ccccc4)cnn23)cc1,8%,?,i,14µM*,-15%
CN(C)c1nc(N)nc(COc2ccc3ccccc3c2Br)n1,·,·,·,·,-17%
COc1ccc(/C=C/C(=O)NC(=S)NCC2CCCO2)cc1 (stereo not given),0%[15.4 µM],-6%,i,2%,-30%
CCCN1CCN(C(=O)c2c(C)oc3c2CN(Cc2ccc(C)cc2)CC3)CC1,·,·,·,·,13µM*
COc1ccc(C)cc1NC(=O)C(c1ccccc1)N1CCN(CC(=O)N2CCOCC2)CC1 (stereo not given),-5%,-3%,i,3%,1%
CCNC(=O)C1CCCN(C(=O)Cc2cccs2)CC1 (stereo not given),·,·,i,·,50µM*
Cc1cccc(C)c1NC(=S)NC(=O)c1cccc(Cl)c1,·,·,i,·,32µM*
COCCn1ncc(N2CCCC(CC(=O)NCCC3=CCCCC3)C2)cc1=O (stereo not given),·,·,·,·,43%
CN(C)c1ccc(C(=O)C(=O)c2ccccc2)cc1,6%,10%,i,2%,0%
Cc1nonc1NC(=O)CSc1nc(CCC2CCCC2)nc2ccccc12,20µM*,-11%,i,0%,12%
C=CCNC(=O)COC(=O)c1c(C)c(-c2ccccc2)nc2ccccc12,·,·,·,·,-3%
SMILES,gsp agonist,gsp antagonist,FUS yeast rescue,Mito fusion act,ALOX12 inh
O=C(/C=C/c1cc2ccccc2nc1N1CCOCC1)c1cccc(O)c1,·,·,·,·,16µM*
Cc1cc(C(=O)NC2CCCN(Cc3ccc(Cl)cc3)C2)c(C)o1 (stereo not given),-5%,-19%,i,-5%,16µM*
Cc1oc2c(c1C(=O)c1ccc(Cl)cc1)C(=O)C(=O)c1ccccc1-2,-29%,56µM*,·,0%,?
CCOC(=O)c1c(-c2ccc(F)cc2)csc1NC(=O)CCN1CCOCC1,-3%,-27%,·,11µM*,?
CCCNC(=O)C(C)NC(=O)CN(C)Cc1ccc(C(F)(F)F)cc1 (stereo not given),·,·,·,·,-27%
O[C@H]1C[C@H](c2ccc(Cl)cc2)N(Cc2cccs2)C[C@@H]1n1cc(-c2ccc(F)cc2)nn1,-34%,·,i,·,35µM*
